Results taken from paper PMC4336329 (PLoS ONE, 2015).
About 2,200 (0.71%) of roughly 310,000 compounds showed an effect of 50% or more. The effect is printed as a negative number. Only a selection was taken, and strong results are over-represented in it overall.

Target: human ether-à-go-go-related gene (hERG) potassium channel (human, UniProt Q12809)
Experiment: primary screen, population patch clamp on CHO cells stably expressing hERG; higher = less effect of the substance

Chain of human ether-à-go-go-related gene (hERG) potassium channel (Q12809 whole entry, looked up): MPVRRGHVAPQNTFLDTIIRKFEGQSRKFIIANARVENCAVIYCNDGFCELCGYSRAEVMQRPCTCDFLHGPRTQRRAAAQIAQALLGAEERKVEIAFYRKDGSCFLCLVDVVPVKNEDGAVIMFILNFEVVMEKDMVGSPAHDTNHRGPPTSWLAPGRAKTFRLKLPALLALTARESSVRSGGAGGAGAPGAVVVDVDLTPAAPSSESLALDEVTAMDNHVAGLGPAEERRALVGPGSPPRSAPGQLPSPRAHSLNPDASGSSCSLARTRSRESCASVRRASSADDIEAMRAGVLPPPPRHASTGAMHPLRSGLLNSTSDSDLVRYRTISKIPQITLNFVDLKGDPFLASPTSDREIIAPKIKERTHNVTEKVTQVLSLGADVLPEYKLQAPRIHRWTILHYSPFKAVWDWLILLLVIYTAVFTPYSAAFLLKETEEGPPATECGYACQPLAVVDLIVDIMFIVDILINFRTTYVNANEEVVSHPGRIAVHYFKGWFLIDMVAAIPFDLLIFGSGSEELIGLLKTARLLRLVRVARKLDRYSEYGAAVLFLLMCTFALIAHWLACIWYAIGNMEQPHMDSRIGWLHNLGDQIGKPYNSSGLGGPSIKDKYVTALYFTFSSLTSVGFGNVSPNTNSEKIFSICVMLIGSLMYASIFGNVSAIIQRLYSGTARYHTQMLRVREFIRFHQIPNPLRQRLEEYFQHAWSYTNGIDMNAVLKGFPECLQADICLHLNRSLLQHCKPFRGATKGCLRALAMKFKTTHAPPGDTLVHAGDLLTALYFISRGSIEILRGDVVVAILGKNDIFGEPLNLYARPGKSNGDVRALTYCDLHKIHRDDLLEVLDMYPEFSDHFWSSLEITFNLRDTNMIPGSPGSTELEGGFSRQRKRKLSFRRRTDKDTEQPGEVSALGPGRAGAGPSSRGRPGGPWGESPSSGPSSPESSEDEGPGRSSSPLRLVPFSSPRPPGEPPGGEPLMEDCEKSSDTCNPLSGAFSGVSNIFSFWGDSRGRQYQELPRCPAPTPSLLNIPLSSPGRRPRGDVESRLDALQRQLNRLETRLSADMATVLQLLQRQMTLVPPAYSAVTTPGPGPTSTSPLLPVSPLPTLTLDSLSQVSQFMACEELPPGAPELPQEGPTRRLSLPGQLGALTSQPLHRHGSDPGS

Structure (SMILES)	hERG current change (%, negative = inhibition) at 1uM [%]
COc1ccc(S(=O)(=O)N2CCC(C(=O)NCCc3ccccc3)CC2)cc1	9.96
CC(C)(C)c1ccc(COn2ccnc2)cc1	21
CCN(CC(=O)NCc1ccc(F)cc1)C(=O)CN1CCN(c2ccccc2OC)CC1	-44.4
O=C(NCCN1CCOCC1)c1cc([N+](=O)[O-])cc([N+](=O)[O-])c1	12.5
O=C(CN1CCN(c2ccc(Cl)cc2)CC1)c1ccc2c(c1)OCO2	1.86
COc1ccc(NC(C)=[N+](C)CCNS(=O)(=O)c2ccc(Cl)cc2)cc1.[I-]	-59.5
Cl.NCCCCC(=O)O	11.5
CCCCN1C(=O)NC(=O)/C(=C/c2cnc(SC)nc2)C1=O	7.6
CN(c1ccccc1)c1nc(N)c([N+](=O)[O-])c(N2CCCCC2)n1	7.57
COc1ccc(-c2[nH]ncc2CN2CCCC(C(=O)c3ccc(OC)cc3OC)C2)cc1 (stereo not shown)	-47.3
COC(=O)C1CCN(C(=O)/C=C/c2ccccc2)CC1	11.1
COc1ccc(C(=O)C2CCCN(Cc3cccn3-c3ccccn3)C2)c(OC)c1 (stereo not shown)	-82.9
Cc1ccc(C(=O)c2c3ccc([N+](=O)[O-])cc3[n+]([O-])n2CCCC(N)=O)cc1	-11.4
CCN(CC(=O)NCc1cccs1)C(=O)c1ccc(-c2ccccc2F)o1	-7.69
O=C(Nc1cccc(Cl)c1N1CCCC1)c1ccc(Br)o1	-5.81
O=C(NCc1n[nH]c(=S)n1-c1cccc(Cl)c1)c1ccc(S(=O)(=O)N2CCCCC2)cc1	13.6
O=C(COC(=O)c1nc(Cl)c(Cl)c(Cl)c1Cl)NCc1ccccc1	3.59
O=C(Nc1ccc2oc(-c3ccncc3)nc2c1)c1ccccc1F	7.55
Cc1nc(C)c(-c2ccccc2)c(=O)[nH]1	12.8
Cc1ccccc1C(=O)NC1CCN(C(=O)N2CCOCC2)CC1	12.6
COc1ccc(C(=O)CSc2nc(-c3ccccn3)nc(C)c2Cl)cc1	13
OC(CN1CCN(c2ccc(F)cc2)CC1)c1ccc(Cl)cc1 (stereo not shown)	2.87

Structure (SMILES)	hERG current change (%, negative = inhibition) at 1uM [%]
CCc1cc2c(N3CCCCC3)ncnc2s1.Cl	5.54
Cc1ccc2[nH]c(=O)c(-c3nc4ccccn4c3NCc3ccco3)cc2c1	-4.3
CCOCCCNS(=O)(=O)c1ccc(NC(=O)C2CC(=O)N(c3ccc(C)cc3)C2)cc1 (stereo not shown)	11.4
Cc1ccc(N2C(=O)C3CC(c4ccccc4)=C4C5C=CC(C6C(=O)N(c7ccc(C)cc7)C(=O)C56)C4C3C2=O)cc1 (stereo not shown)	-74.5
O=C(NCC1CCCN(Cc2cccc(C(F)(F)F)c2)C1)c1ccc(F)cc1 (stereo not shown)	-5.71
CC(=O)c1cc(C(=O)N2CCCC(CCC(=O)N(C)CCc3ccccn3)C2)cs1 (stereo not shown)	9.12
COc1cccc(C(=O)Nc2cccc(C(C)=O)c2)c1	11.4
COC(=O)C(CC(C)C)NC(=O)c1ccc([N+](=O)[O-])cc1 (stereo not shown)	0.193
COCCCn1c(=N)c(C(=O)NCc2ccc3c(c2)OCO3)cc2c(=O)n3ccccc3nc21	-87.4
Cc1cc2c(cc1C)N(Cc1ccc(Cl)cc1)C1=NCCCN12	-28.4
CCOC(=O)C1(CCCc2ccccc2)CCN(C(=O)C2CCCO2)CC1 (stereo not shown)	5.58
CCc1cc2c(=O)n(Cc3ccco3)c(SCC(=O)NCC3CCCO3)nc2s1 (stereo not shown)	-60.5
CN(C)S(=O)(=O)N1CCC(Oc2cccc(C(=O)N3CCSCC3)c2)CC1	4.68
COc1cc(Cl)ccc1OCc1cc(C(=O)N(C)CC2CCCCO2)no1 (stereo not shown)	2.24
CCOC(=O)c1ccc(NC(=O)COc2coc(CN3CCc4ccccc43)cc2=O)cc1	8.2
Cc1ccc(S(=O)(=O)N2CCOC2CNC(=O)C(=O)NCCCc2ccccc2)cc1 (stereo not shown)	5.36
COc1ccc(NC(=O)CN2CCN(CC(=O)Nc3ccccc3F)CC2)c(OC)c1	-19.6
CCC(C)N(C)Cc1cccc(C2(O)CCN(S(=O)(=O)c3ccc(F)c(C)c3)CC2)c1 (stereo not shown)	-71.2
O=C(CCCN1C(=O)/C(=C/c2ccc3c(c2)OCO3)SC1=S)Nc1cccc(C(=O)O)c1	9.71
Fc1ccccc1CNc1ccc(Cl)cc1	12.8
O=C(Cc1ccccc1[N+](=O)[O-])NCCc1ccc(F)cc1	11.3
O=C1N(Cc2cccc(Cl)c2)C[C@@H]2C[C@@H](c3cccn3-c3ccccn3)N3CCC[C@@]123	-56.9

Structure (SMILES)	hERG current change (%, negative = inhibition) at 1uM [%]
CCN(CC1CCCO1)C(=O)c1cc(COc2ccc(OC)cc2Cl)on1 (stereo not shown)	5.36
CCOCCCNc1nc2c(C)cccn2c(=O)c1/C=C1\SC(=S)N(C(C)CC)C1=O (stereo not shown)	10.1
O=S(=O)(c1ccc2nc(-c3ccccc3)[nH]c2c1)N1CCN(c2ccc(Cl)cc2)CC1	5.61
COc1ccc(/C=C(/NC(=O)c2ccc(OC)c(OC)c2)C(=O)NCCCn2ccnc2)cc1	15.5
COc1cc(OC)cc(C(=O)N2CCN(C(=O)COc3ccc4ccccc4c3)CC2)c1	-4.51
COc1ccc(/C=C(\NC(=O)c2ccc(Cl)cc2)C(=O)NCCCn2ccnc2)cc1OC	9.45
CC1CCC(C(C)C)C(OC(=O)Cn2c(-c3ccc(Br)cc3)[n+](C)c3ccccc32)C1.[Cl-] (stereo not shown)	-60.7
CCC1CCCCN1CC(=O)c1ccc(OC(F)F)cc1 (stereo not shown)	-80.2
CCOCCCNC(=O)CN(Cc1ccc(Cl)cc1)S(C)(=O)=O	8.42
COc1cc(Cl)nn(-c2ccccc2)c1=O	13.3
C=CCON/C(CCC)=C1\C(=O)CC(C)(C)CC1=NC	18.6
Cc1ccc(/C=C/C(=O)N2CCCN(C(=O)/C=C/c3ccc(C)cc3)CC2)cc1	-53.5
COc1cccc(NC(=O)C2c3cc(OC)c(OC)cc3C(=O)N(C)C2c2cccnc2)c1 (stereo not shown)	1.83
O=C1CCN(CCc2ccccc2)CCN1[C@H](COc1ccccc1)Cc1ccccc1	-60.4
CC(C)CCNC1=CC(=O)CC(c2ccccc2)C1 (stereo not shown)	-0.257
CCN(CC(=O)NCc1ccc(Cl)cc1)C(=O)/C=C/c1ccccc1	-1.79
COc1ccc(CCn2c(=N)c(C(=O)NC3CCCCC3)cc3c(=O)n4ccccc4nc32)cc1	-84.1
Cc1ccc(CNC(=O)[C@H](C)NC(=O)C2CCN(C(=O)[C@@H](N)CC(C)C)CC2)cc1	6.77
Cc1cccc(N(CC(O)CN(C)C)S(=O)(=O)c2ccccc2)c1.Cl (stereo not shown)	-50.1
COc1ccccc1CCc1nnc(CCC(=O)N(C)Cc2ccncc2C)o1	16.2
